High-throughput results: PubChem BioAssay, National Center for Advancing Translational Sciences (NCATS)
Rows were chosen to be rich in hits. Some 19% of all compounds tested hit in one or more screens of this group.
IL1B secr inh: inflammasome signaling inhibition, IL-1 beta readout. actives 4.7% (n = 360,000). activity change, % at 57.5 µM. THP-1 LPS/ATP IL-1B secretion, AlphaLISA, 16 h; hits give low values. AID 743279; in the data active = activity change below about -50%; inconclusive = mostly about -30% to -49%
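THP-1 cells pretreated 1 hr with compounds (up to 57.5 uM final), then stimulated with LPS (250 ng/mL final) plus ATP (1.25 mM final); secreted IL-1B measured by AlphaLISA after 16 hr, decreased signal indicating inhibition.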
SW480 rerep: inducers of DNA re-replication in SW480 colon cancer cells | SW480 DNA re-replication, Hoechst DNA content imaging, 48 h | Potency, µM (highest dose often 46.1 µM), actives largely listed as activators | actives 1.8% (n = 340,000) | AID 624297; note: nearly all actives have a fitted effect of over 55% in size
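Image-based read-out: total Hoechst fluorescence of nuclei (405 nm excitation, 500-530 nm emission), with hits raising the fraction of high-intensity nuclei. SW480 colon cells incubated 48 hr with compounds at 37 C.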
DT40 TDP1 CPT: growth inhibition of DT40 Tdp1-/-;hTDP1 cells with camptothecin (screen for TDP1 inhibitors) | Potency, µM (titrated, usually from 46.2 µM), hits mostly inhibitors | chicken DT40 Tdp1-/-;hTDP1 cells + 20 nM CPT, ATP luminescence, 48 h | actives 12% (n = 420,000) | AID 686979; note: nearly all actives have a fitted effect of over 55% in size
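Chicken DT40 Tdp1-/- cells stably complemented with human TDP1 were seeded at 400 cells/well in medium containing 20 nM camptothecin, exposed to pin-transferred compounds, and grown at 37 °C for at least 48 hr. Viability was read as ATP luminescence.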
DT40 TDP1 no CPT: qHTS for Inhibitors of human tyrosyl-DNA phosphodiesterase 1 (TDP1): qHTS in cells in absence of CPT; DT40 Tdp1-/- hTDP1 cells, no CPT, ATP luminescence, 48 h; actives 15% (n = 420,000); Potency, µM (top dose mostly 46.2 µM), most hits filed as inhibitors; note: nearly all actives have a fitted effect of over 55% in size
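Growth of hTDP1-complemented DT40 Tdp1-knockout cells is measured by ATP luminescence after at least 48 hr compound exposure at 37 °C, with DMSO substituting for the 20 nM CPT used in the parallel screen.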
MCF10A rerep: DNA re-replication induction in MCF 10a cells; AID 624296; actives 2.9% (n = 350,000); MCF 10A DNA re-replication, Hoechst nuclear intensity, 48 h; Potency, µM (series often up to 46.1 µM), usual class: activators; note: nearly all actives have a fitted effect of over 50% in size
BCR signal inh: chronic active BCR signaling inhibition. ABC-DLBCL IkBa-CBG/CBR reporter, luminescence ratio, 4 h. Potency, µM (doses to about 46.1 µM), most hits filed as inhibitors. actives 0.05% (n = 340,000); active = well fitted inhibition curve with a large enough effect in the signal ratio, with a control signal flat, not every such curve was filed as active; inconclusive = small, poorly fitted or top-dose-only effect, or effect the other way, or a change in a side signal; the % refers to the signal ratio
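TMD8 human ABC-DLBCL cells with doxycycline-inducible IκBα–green luciferase fusion and unfused red luciferase, in 0.5% FBS medium; compounds up to 46 uM, 4 h at 37C. Green/red luminescence ratio, filter-overlap corrected, fitted to concentration-response curves.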
Hits are given with their value; . = inactive; ? = inconclusive; / = not tested or not shown. Unless noted, calls come from the whole dose curve; as a rule, active = well fitted curve in the direction sought with a large enough effect; inconclusive = small, poorly fitted or top-dose-only effect, or another doubt; inactive = no such curve, though single readings can be large; an effect the other way counts as inactive or inconclusive.

SMILES | IL1B secr inh | SW480 rerep | DT40 TDP1 CPT | DT40 TDP1 no CPT | MCF10A rerep | BCR signal inh
O=CNc1cc(-c2cccc(F)c2)cn2c(-c3ccc(F)c(Cl)c3)cnc12 | . | / | 23µM | 12µM | / | /
Cc1csc(NC(=O)c2cccn2C)n1 | . | . | . | ? | ? | ?
O=S(=O)(c1ccccc1)N1CCN(c2cccc(Cl)c2)CC1 | . | . | . | . | . | .
COc1ccccc1C(=O)Nc1ccc2nc(SCC(=O)N3CCCC3)sc2c1 | / | / | ? | 4.1µM | / | /
CN(C)c1ccc2c(=O)cc[nH]c2c1 | . | / | . | . | / | /
CN(C)CC/C=C1\c2ccc(F)cc2Sc2cc(F)c(Cl)cc21 | -61 | ? | ? | ? | ? | /
CCN(CC(=O)Nc1ccc(S(=O)(=O)N2CCCCC2)cc1)Cc1ccccc1 | . | . | 12µM | ? | . | .
CN(C)C(=O)c1cccc(-c2cnc3c(NC=O)cc(-c4cc(F)c(F)c(F)c4)cn23)c1 | . | / | ? | ? | / | /
CCCCCCN1CC(O)=C(c2nc3ccccc3[nH]2)C1=N | . | . | . | . | . | .
CCCCCCN1CCN(C2CN(Cc3cn(Cc4cccc(Cl)c4)nn3)S(=O)(=O)C2)CC1 (centres undefined) | ? | / | 18.4µM | ? | / | /
C/C=C1\NC(=O)[C@H]2CSSCC/C=C/[C@H](CC(=O)N[C@H](C(C)C)C(=O)N2)OC(=O)C(C(C)C)NC1=O (some centres undefined) | / | / | 0.0015µM | 0.0013µM | / | /
COCCNC(=O)Cc1c(C)c2c(cc(C)c3c(C(C)(C)C)coc32)oc1=O | . | 16µM | 9.2µM | 15µM | 5.8µM | ?
O=C(NCCc1ccccc1)C1CCC(CNc2nc(=S)[nH]c3ccccc23)CC1 (centres undefined) | . | . | ? | ? | ? | .
CN(C)c1nc(NC(C)(C)C)nc(NC(C)(C)C)n1 | . | . | ? | 21µM | . | .
CCCCNc1c(-c2cccc(SC3CCCCC3)c2)nc2ccc(Cl)cn12 | . | . | ? | ? | 26µM | ?
Cc1cc(C2=NNC(=NC3CCCCC3)SC2)c(C)n1-c1c(C)n(C)n(-c2ccccc2)c1=O | . | . | . | ? | . | .
O=C(Cn1c(NCCCO)nc2ccccc21)c1ccc([N+](=O)[O-])cc1 | . | . | ? | . | ? | .
CC(C)C(=O)Nc1cccc(COc2cccc(CN(Cc3ccccc3)C(=O)OC(C)(C)C)c2)c1 | . | . | ? | ? | 1.8µM | /
CCc1nnc(SCc2nc(-c3cccc(Cl)c3)oc2C)c2cc3sc(C)cc3n12 | / | / | . | ? | / | /
CCC(=O)c1ccc(OCC(O)CN2CCN(S(=O)(=O)N3CCCCC3)CC2)cc1 (centres undefined) | . | . | ? | ? | . | .
CCN1CCn2c3c(c4cccc(C)c42)CCCC31 (centres undefined) | . | . | . | . | ? | .
CC(=O)N1CCc2c(sc(NC(=O)CSc3ccc(F)cc3)c2-c2nc3ccccc3s2)C1 | / | / | 12µM | 9.2µM | / | .
COc1ccc(S(=O)(=O)c2c(O)c3ccc(C(=O)NCc4ccccc4)cc3[nH]c2=O)cc1 | / | / | . | . | / | /
Cc1cccc(/C=N/NC(=O)c2ccc(Br)cc2)c1 | . | . | . | . | ? | ?
O=C(NCc1nc(-c2ccc(C(F)(F)F)cc2)no1)Nc1cc(Cl)cc(Cl)c1 | -94 | ? | 10µM | 12µM | ? | .
CCOc1cccc(CC(=O)NCc2ccc3c(c2)CCN3C(=O)c2ccc(F)cc2)c1OCC | / | / | . | ? | / | .
COc1ccc(N(C(=O)c2snc(C(N)=O)c2N)C(C(=O)NCc2ccccc2)c2ccc(F)cc2)c(OC)c1 (centres undefined) | ? | ? | 26µM | ? | ? | .
COc1ccc(Nc2nc(NC(C)(C)C)nc(N3CCCC3)n2)c(OC)c1 | . | ? | 23µM | 16µM | ? | ?
O=C(NC1CCCC1)c1cccc2c1C(=O)c1ccc(Cl)cc1S2(=O)=O | . | . | . | . | ? | .
COC(=O)CSc1nc2ccc(NC(=O)c3ccccc3C(=O)N3CCOCC3)cc2s1 | -65 | . | . | . | . | .
